PubChem BioAssay (NCATS)
Inconclusive results are not listed. Active and inactive are the calls of the source. Unless noted, the call rests on the fitted dose curve; in most records, active means well fitted curve in the direction sought with a large enough effect; inconclusive means small, poorly fitted or top-dose-only effect, or another doubt; inactive means no such curve, though single readings can be large; an effect the other way counts as inactive or inconclusive. Bridge positions count the residues as written; N and C are the ends. Square brackets hold non-standard residues; d marks the D form. Peptide text beside a SMILES is read from it. * marks the point of attachment. Ileψ(thiazoline)Cys = CC[C@H](C)[C@H](N)C1=N[C@H](C(=O)*)CS1; d(aIle) = CC[C@H](C)[C@@H](N)C(=O)O; dOrn = NCCC[C@@H](N)C(=O)O

Legend:
[1] = AP1 Signaling Pathway (AID 357; active means well fitted curve in either direction with a large enough effect, not every such curve was filed as active;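 further: ME-180 reporter cells stimulated with EGF at its EC50 level; on the % scale 0 is the no-effect control and ±100 the full control effect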)
In short: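 In this screen, ME-180 cells in Opti-MEM with 0.5% dialyzed FBS received EC50 EGF and compound titrations for 5 h. AP-1 reporter beta-lactamase was detected via CCF4 ratio, giving AC50 for positive and negative modulators.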

[2] = NFAT Signaling Pathway (AID 444; active means well fitted curve in either direction with a large enough effect, not every such curve was filed as active;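 further: carbachol stimulus at about its EC50 of 1 µM final; on the % scale 0 is the no-effect control and ±100 the full control effect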); conditions: Jurkat NFAT-bla M1, carbachol, beta-lactamase ratio, 5 h; at 17.2 µM (top of the series) unless noted
In short: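 Jurkat cells with NFAT-driven β-lactamase reporter and co-expressed M1 receptor, stimulated with carbachol (final 1 uM, ~EC50), compound titration, 5 h at 37 °C. CCF4 loaded 1 h at RT; 460/530 nm ratio gave %activity and AC50.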

[3] = Stat Signaling Pathway (AID 446; active means well fitted curve in either direction with a large enough effect, not every such curve was filed as active;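 further: ME-180 cervical cancer cells given 40 pM IL-6 alongside compound; SIE-controlled beta-lactamase reporter measured as 460/530 nm FRET emission ratio; on the % scale 0 is the no-effect control and ±100 the full control effect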)
In short: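 ME-180 SIE-bla cells; overnight plating; cpd + IL-6 40 pM, 5 h, 37 C; LiveBLAzer 2.5 h RT; 460/530 nm emission ratio. Normalized to 300 pM IL-6 and 125 nM JAK inhibitor controls.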

[4] = target: Mitogen-activated protein kinase 10 (Mus musculus) (UniProt Q61831); assay: JNK3 AlphaScreen Assay (AID 530; active means well fitted curve in either direction with a large enough effect, not every such curve was filed as active;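 further: kinase came from lysate of stimulated human HepG2 cells; signal reports phosphorylation of biotinylated GST-cJun 1-79 at Ser73 with 10 µM ATP; on the % scale 0 is the no-effect control and ±100 the full control effect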)
In short: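 qHTS format: compounds tested as titrations against IL-1beta/TNF-alpha-activated HepG2 lysate JNK3 with biotin-GST-cJun substrate and 10 uM ATP at room temperature. Loss of anti-phospho-cJun AlphaScreen signal indicates inhibition.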

[5] = target: 3',5'-cyclic-AMP phosphodiesterase 4B (Homo sapiens) (UniProt Q07343); assay: qHTS Assay for Inhibitors of PDE-IV (AID 607; active means well fitted activation curve with a large enough effect in the main read-out, with a control signal flat, not every such curve was filed as active; further: % of control where 0% means no effect)
Chain of 3',5'-cyclic-AMP phosphodiesterase 4B (Homo sapiens) (Q07343 whole entry, looked up): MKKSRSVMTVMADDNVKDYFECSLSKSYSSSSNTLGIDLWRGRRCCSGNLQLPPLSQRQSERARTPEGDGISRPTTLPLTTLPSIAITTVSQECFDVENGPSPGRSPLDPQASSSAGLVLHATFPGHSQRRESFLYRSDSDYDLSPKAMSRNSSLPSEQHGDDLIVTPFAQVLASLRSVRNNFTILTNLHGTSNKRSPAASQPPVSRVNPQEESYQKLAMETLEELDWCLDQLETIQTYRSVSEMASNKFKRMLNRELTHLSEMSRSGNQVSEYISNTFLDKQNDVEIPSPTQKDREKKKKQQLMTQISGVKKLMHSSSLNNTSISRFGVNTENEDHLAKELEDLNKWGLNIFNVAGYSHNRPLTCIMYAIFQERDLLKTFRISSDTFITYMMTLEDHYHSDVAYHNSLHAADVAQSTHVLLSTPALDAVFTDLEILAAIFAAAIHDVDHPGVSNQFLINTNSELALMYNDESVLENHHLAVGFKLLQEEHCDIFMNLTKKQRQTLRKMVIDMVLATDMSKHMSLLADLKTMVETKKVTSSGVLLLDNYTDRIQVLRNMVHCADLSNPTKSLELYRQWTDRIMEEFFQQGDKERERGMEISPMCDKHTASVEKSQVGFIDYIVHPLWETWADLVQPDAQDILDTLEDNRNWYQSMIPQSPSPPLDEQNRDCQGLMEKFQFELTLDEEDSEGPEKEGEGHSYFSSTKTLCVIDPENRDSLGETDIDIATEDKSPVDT
In short: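 ACTOne HEK293 cells carry a modified cAMP-gated CNG channel and express endogenous PDE4; plated 1000 cells/well, compounds up to 22.9 uM final. Membrane-potential dye fluorescence (ex 535/em 590) was read; parental cells received 10 uM forskolin + 100 uM RO 20-1724.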

[6] = qHTS Assay for Identification of Small Molecule Agonists for Hypoxia Response Element Signaling Pathway (AID 914; active means well fitted activation curve with a large enough effect in the signal ratio, with a control signal flat, not every such curve was filed as active; the % refers to the signal ratio; further: % of control where 0% means no effect); conditions: ME-180 (cervical carcinoma) HRE-bla reporter, beta-lactamase ratio, CoCl2, 17 h; activation: stronger effect = higher value
In short: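 Reporter activity (beta-lactamase, CCF4 460nm/530nm ratio) in HRE-bla ME-180 cells is recorded after 17 h compound exposure with EC50 CoCl2 at 37 degrees Celsius. AC50 values come from titration data.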

[7] = target: Ubiquitin carboxyl-terminal hydrolase 1 (Homo sapiens) (UniProt O94782); assay: Inhibitors of USP1/UAF1: Pilot qHTS (AID 504865);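 further: rhodamine fluorescence freed from ubiquitin-rhodamine substrate followed over time; top concentration of the series differs between compounds; on the % scale 0 is the no-effect control and ±100 the full control effect; nearly all actives have a fitted effect of over 35% in size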
Chain of Ubiquitin carboxyl-terminal hydrolase 1 (Homo sapiens) (O94782 whole entry, looked up): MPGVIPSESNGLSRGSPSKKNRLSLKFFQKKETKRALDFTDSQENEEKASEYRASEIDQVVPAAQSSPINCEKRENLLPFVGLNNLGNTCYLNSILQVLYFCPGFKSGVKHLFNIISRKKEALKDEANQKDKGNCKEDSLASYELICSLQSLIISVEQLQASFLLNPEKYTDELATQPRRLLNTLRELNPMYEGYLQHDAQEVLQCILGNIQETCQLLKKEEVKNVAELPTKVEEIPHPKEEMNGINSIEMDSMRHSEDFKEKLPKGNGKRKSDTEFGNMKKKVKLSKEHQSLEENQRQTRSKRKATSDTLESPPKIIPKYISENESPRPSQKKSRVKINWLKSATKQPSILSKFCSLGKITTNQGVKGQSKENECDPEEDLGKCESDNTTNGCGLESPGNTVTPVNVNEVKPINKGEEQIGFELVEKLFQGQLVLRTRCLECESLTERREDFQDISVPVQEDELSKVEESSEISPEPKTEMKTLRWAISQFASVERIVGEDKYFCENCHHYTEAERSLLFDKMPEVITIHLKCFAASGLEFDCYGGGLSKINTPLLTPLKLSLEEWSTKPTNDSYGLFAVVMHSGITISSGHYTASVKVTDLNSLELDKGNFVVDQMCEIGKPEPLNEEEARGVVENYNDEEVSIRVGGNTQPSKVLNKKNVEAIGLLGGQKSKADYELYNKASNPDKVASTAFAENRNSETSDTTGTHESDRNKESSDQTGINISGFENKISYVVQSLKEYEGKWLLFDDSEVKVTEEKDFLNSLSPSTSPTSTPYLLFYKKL
In short: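 USP1/UAF1 complex (1nM) preincubated with compound 15 min at room temperature, then Ub-Rho substrate (150nM final) added. Fluorescence read kinetically at 480/540 nm, 6 reads every 60 seconds. Buffer: 50mM HEPES pH 7.8, 0.5mM EDTA, 0.1 mg/ml BSA, 1mM TCEP, 0.01% Tween-20.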

[8] = target: Luciferin 4-monooxygenase (Photinus pyralis) (UniProt P08659); assay: Biochemical firefly luciferase enzyme assay for NPC (AID 624030);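 further: purified P. pyralis luciferase at 10 nM with luciferin and ATP substrate; 0% = DMSO and -100% = full luciferase inhibition by PTC124 control; nearly all actives have a fitted effect of over 70% in size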
Chain of Luciferin 4-monooxygenase (Photinus pyralis) (P08659 whole entry, looked up): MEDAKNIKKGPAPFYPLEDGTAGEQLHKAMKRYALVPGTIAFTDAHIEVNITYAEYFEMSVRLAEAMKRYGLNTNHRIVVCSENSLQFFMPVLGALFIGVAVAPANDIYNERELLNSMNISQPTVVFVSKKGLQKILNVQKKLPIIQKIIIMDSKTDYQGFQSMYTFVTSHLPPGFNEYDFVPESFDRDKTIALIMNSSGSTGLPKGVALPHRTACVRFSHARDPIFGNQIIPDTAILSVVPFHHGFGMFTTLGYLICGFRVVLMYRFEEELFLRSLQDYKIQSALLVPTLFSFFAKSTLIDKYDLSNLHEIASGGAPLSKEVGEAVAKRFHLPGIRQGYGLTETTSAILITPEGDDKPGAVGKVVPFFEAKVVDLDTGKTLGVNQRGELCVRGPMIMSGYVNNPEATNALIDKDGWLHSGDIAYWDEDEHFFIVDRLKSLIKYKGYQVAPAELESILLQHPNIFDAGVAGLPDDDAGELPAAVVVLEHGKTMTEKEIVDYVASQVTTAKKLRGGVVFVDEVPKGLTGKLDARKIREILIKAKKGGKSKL
In short: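 Purified P. pyralis luciferase at 10 nM in 50 mM Tris Acetate (final), luminescence read within 5 minutes of enzyme addition to compounds. Activity normalised to PTC124 versus DMSO; concentration-response curves classed by r2, magnitude and activity.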

[9] = S16 Schwann cell viability assay (CellTiter-Glo assay) (AID 624031);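 further: cellular ATP luminescence as a viability measure; plate controls were DMSO-treated cells for no effect and cell-free wells for full effect; nearly all actives have a fitted effect of over 70% in size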
In short: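 Native S16 Schwann cells (rat), serum-containing medium, overnight attachment then 24 h drug exposure at 37 °C/5% CO2. CellTiter-Glo ATP signal; normalized to cell-free and vehicle wells.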

[10] = S16 Schwann cell PMP22 intronic element firefly luciferase assay (AID 624032);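 further: plate controls were DMSO for no effect and PTC124 positive control mean for full effect; nearly all actives have a fitted effect of over 30% in size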
In short: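 Rat S16 Schwann cells stably carrying firefly luciferase driven by a PMP22 intronic element, in 10% FBS, treated 24 h at 37 C. ONE-Glo luminescence normalized to PTC124 control and DMSO (0%); curves classed by r2, magnitude and activity.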

[11] = qHTS profiling for inhibitors of Plasmodium falciparum proliferation (AID 504749);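 further: 0% = DMSO vehicle and full inhibition = artemisinin control; nearly all actives have a fitted effect of over 60% in size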; conditions: P. falciparum in erythrocytes, SYBR Green DNA, 72 h, at 12.8 µM (top of the series)
In short: (§1)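 Readout was DNA-dye fluorescence from lysed cultures, ex 485/em 535 nm. Parasitized red cells had grown 72 h with compound; data scaled between 0.29 uM artemisinin and DMSO wells and corrected using vehicle-only plates.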

3D7 = assay: as above; conditions: P. falciparum in erythrocytes, SYBR Green DNA, 72 h; series mostly up to 12.8 µM
In short: as §1

7G8 = assay: as above; conditions: P. falciparum in erythrocytes, SYBR Green DNA, 72 h; series mostly up to 12.8 µM
In short: as §1

AA1029 = assay: as above; conditions: P. falciparum in erythrocytes, SYBR Green DNA, 72 h; series mostly up to 12.8 µM
In short: as §1

AS120 = assay: as above; conditions: P. falciparum in erythrocytes, SYBR Green DNA, 72 h; series mostly up to 12.8 µM
In short: as §1

ATS189 = assay: as above; conditions: P. falciparum in erythrocytes, SYBR Green DNA, 72 h; series mostly up to 12.8 µM
In short: as §1

ATS95 = assay: as above; conditions: P. falciparum in erythrocytes, SYBR Green DNA, 72 h; series mostly up to 12.8 µM
In short: as §1

C2A = assay: as above; conditions: P. falciparum in erythrocytes, SYBR Green DNA, 72 h; series mostly up to 12.8 µM
In short: as §1

CP185 = assay: as above; conditions: P. falciparum in erythrocytes, SYBR Green DNA, 72 h; series mostly up to 12.8 µM
In short: as §1

CP191 = assay: as above; conditions: P. falciparum in erythrocytes, SYBR Green DNA, 72 h; series mostly up to 12.8 µM
In short: as §1

CP192 = assay: as above; conditions: P. falciparum in erythrocytes, SYBR Green DNA, 72 h; series mostly up to 12.8 µM
In short: as §1

CP194 = assay: as above; conditions: P. falciparum in erythrocytes, SYBR Green DNA, 72 h; series mostly up to 12.8 µM
In short: as §1

CP201 = assay: as above; conditions: P. falciparum in erythrocytes, SYBR Green DNA, 72 h; series mostly up to 12.8 µM
In short: as §1

CP203 = assay: as above; conditions: P. falciparum in erythrocytes, SYBR Green DNA, 72 h; series mostly up to 12.8 µM
In short: as §1

CP211 = assay: as above; conditions: P. falciparum in erythrocytes, SYBR Green DNA, 72 h; series mostly up to 12.8 µM
In short: as §1

CP215 = assay: as above; conditions: P. falciparum in erythrocytes, SYBR Green DNA, 72 h; series mostly up to 12.8 µM
In short: as §1

CP217 = assay: as above; conditions: P. falciparum in erythrocytes, SYBR Green DNA, 72 h; series mostly up to 12.8 µM
In short: as §1

CP237 = assay: as above; conditions: P. falciparum in erythrocytes, SYBR Green DNA, 72 h; series mostly up to 12.8 µM
In short: as §1

CP238 = assay: as above; conditions: P. falciparum in erythrocytes, SYBR Green DNA, 72 h; series mostly up to 12.8 µM
In short: as §1

CP247 = assay: as above; conditions: P. falciparum in erythrocytes, SYBR Green DNA, 72 h; series mostly up to 12.8 µM
In short: as §1

CP250 = assay: as above; conditions: P. falciparum in erythrocytes, SYBR Green DNA, 72 h; series mostly up to 12.8 µM
In short: as §1

CP252 = assay: as above; conditions: P. falciparum in erythrocytes, SYBR Green DNA, 72 h; series mostly up to 12.8 µM
In short: as §1

CP256 = assay: as above; conditions: P. falciparum in erythrocytes, SYBR Green DNA, 72 h; series mostly up to 12.8 µM
In short: as §1

CP260 = assay: as above; conditions: P. falciparum in erythrocytes, SYBR Green DNA, 72 h; series mostly up to 12.8 µM
In short: as §1

CC[C@H](C)[C@H](N)C1=N[C@H](C(=O)N[C@@H](CC(C)C)C(=O)N[C@@H](CCC(=O)O)C(=O)N[C@@H](C(=O)N[C@H]2CCCCNC(=O)[C@@H](CC(N)=O)NC(=O)[C@@H](CC(=O)O)NC(=O)[C@@H](Cc3cnc[nH]3)NC(=O)[C@@H](Cc3ccccc3)NC(=O)[C@@H]([C@@H](C)CC)NC(=O)[C@@H](CCCN)NC2=O)[C@@H](C)CC)CS1 ({Ileψ(thiazoline)Cys}-LE[d(aIle)]K[dOrn][d(aIle)][dF][dH][dD][dN]; lactam 4-C)
inactive: outcome [1] | activity change, negative = inhibition [2] 1.53% | outcome [3] | Potency [4] | outcome [5] | activation [6] -5.24% | Potency [7] | Potency [8] | outcome [9] | Potency [10] | activity, negative = inhibition ([11]; parasite line A) 0.552% | activity, negative = inhibition ([11]; parasite line B) 7.07% | Potency (3D7) | Potency (7G8) | Potency (AA1029) | Potency (AS120) | Potency (ATS189) | Potency (ATS95) | Potency (C2A) | Potency (CP185) | Potency (CP191) | Potency (CP192) | Potency (CP194) | Potency (CP201) | Potency (CP203) | Potency (CP211) | Potency (CP215) | Potency (CP217) | Potency (CP237) | Potency (CP238) | Potency (CP247) | Potency (CP250) | Potency (CP252) | Potency (CP256) | Potency (CP260)
